Over roughly 33,000 sequences, “E-score (-0.5 to 0.5)” has its median near -0.035; the highest 2% begin near 0.35. Shown is part of a subset that was picked to be rich in the highest values.
target: T1, Pdr3 (UniProt P33200); assay: PBM E-score (8-mer binding enrichment) (E-score (-0.5 to 0.5)); higher = stronger / more preferred TF binding; settings: protein concentration: 200 nM; construct: GST-full length
T1 sequence: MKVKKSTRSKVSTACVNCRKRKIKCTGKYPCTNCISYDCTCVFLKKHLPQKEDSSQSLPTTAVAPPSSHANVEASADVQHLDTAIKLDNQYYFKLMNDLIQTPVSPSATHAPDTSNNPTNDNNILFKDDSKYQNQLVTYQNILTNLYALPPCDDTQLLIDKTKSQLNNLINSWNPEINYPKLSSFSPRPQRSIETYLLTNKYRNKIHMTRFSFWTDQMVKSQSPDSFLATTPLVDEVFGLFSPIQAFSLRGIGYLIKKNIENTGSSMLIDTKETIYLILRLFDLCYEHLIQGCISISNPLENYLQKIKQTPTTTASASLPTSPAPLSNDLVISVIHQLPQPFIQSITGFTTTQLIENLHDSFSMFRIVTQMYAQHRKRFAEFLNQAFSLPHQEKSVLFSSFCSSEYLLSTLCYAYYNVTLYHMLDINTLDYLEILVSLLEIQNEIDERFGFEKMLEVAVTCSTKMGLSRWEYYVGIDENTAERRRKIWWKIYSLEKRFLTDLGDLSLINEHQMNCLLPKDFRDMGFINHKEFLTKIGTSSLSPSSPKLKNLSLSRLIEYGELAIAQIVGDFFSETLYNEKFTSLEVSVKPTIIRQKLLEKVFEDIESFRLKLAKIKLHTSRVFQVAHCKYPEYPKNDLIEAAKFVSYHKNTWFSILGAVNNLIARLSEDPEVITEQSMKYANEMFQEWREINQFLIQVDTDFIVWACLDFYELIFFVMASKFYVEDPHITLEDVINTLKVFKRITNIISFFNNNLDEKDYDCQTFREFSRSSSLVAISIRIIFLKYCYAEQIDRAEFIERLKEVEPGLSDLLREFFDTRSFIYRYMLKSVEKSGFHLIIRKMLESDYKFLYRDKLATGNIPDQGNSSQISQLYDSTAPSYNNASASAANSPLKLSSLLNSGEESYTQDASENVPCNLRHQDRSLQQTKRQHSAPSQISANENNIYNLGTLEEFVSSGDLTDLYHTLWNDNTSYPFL
Summary of the method: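 Yeast transcription factors, full-length or as DNA-binding domains, were expressed with a GST tag using PURExpress in vitro transcription/translation. At about 100-200 nM they were applied to universal all-10-mer Agilent arrays, double-stranded by primer extension on fresh or once-stripped slides. Fluorescent anti-GST detected bound protein, and masliner normalised the scans. E-scores for ungapped eight-base words, pooled with reverse complements, came from the Universal PBM Analysis Suite.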

Row | Sequence | PBM E-score
1 | CGCGGAAA | 0.476
2 | ACAGGGTA | -0.12
3 | ATCCCGGG | 0.455
4 | AAAGGCAA | -0.0369
5 | CGAAAGCC | -0.105
6 | ACGGACCC | 0.344
7 | CCGACGGA | 0.413
8 | CACAGAAG | -0.109
9 | CCCGGCAG | 0.303
10 | CTAGGTGC | -0.121
11 | CGGGAAAA | 0.221
12 | CCGCCGAA | 0.277
13 | CGCTGGAC | -0.075
14 | CAACCGCA | 0.0919
15 | GCGGCGCC | 0.353
16 | ACTGTAGC | -0.197
17 | CAGGAACC | -0.124
18 | CCGCGCGG | 0.473
19 | GTGGATAA | 0.0146
20 | AAGTTCAG | -0.098
21 | TCGCGGAA | 0.404
22 | ATGGTGAC | -0.245
23 | AATCTCTG | -0.185
24 | CCTCCGTC | 0.15
25 | CTCCGGCA | 0.34

Row | Sequence | PBM E-score
26 | ATCACGGA | 0.391
27 | CTGGAACA | 0.117
28 | ATACGGAT | 0.241
29 | ATTCCGGC | 0.448
30 | CATCGGAA | 0.422
31 | CGCGGAAG | 0.454
32 | CCAACCGC | 0.146
33 | TAAACGAA | -0.0987
34 | AAGGATAC | -0.00551
35 | CCCTGAGA | -0.165
36 | CGTGGACA | 0.108
37 | CGCCTGGC | -0.0374
38 | CGGACGGC | 0.244
39 | GGGGTCAA | -0.0321
40 | AGTTCTAA | 0.00941
41 | AGGGAAAG | -0.106
42 | TGCAATAA | -0.00943
43 | CGGAGCAC | 0.297
44 | ACCCGGTA | 0.215
45 | GAGCATTA | -0.0816
46 | CTCCGTGC | 0.263
47 | GCTACGAC | 0.0127
48 | CTTCCCGA | 0.291
49 | GTCAAGGA | -0.0724
50 | AGATGGAG | -0.127

Row | Sequence | PBM E-score
51 | CTTGCCTC | 0.0139
52 | ACGGAAGG | 0.397
53 | ACCCAGTC | -0.0225
54 | GCGGACCA | 0.366
55 | CGATCTGA | 0.0713
56 | CCACGGGA | 0.325
57 | CCGAATCC | 0.336
58 | ATCTGCTA | -0.241
59 | CGAACGGC | 0.177
60 | ATGCTCAC | -0.048
61 | ACGTACGA | -0.133
62 | GTCGGAAA | 0.416
63 | CCGCCCCC | 0.0913
64 | CGGAAAGC | 0.415
65 | CAGCCGGA | 0.398
66 | CTCCACGC | -0.165
67 | AATTCGGG | 0.153
68 | CTATCCTA | -0.0548
69 | CCCGCGCC | 0.265
70 | ACCGCGCT | 0.139
71 | CGGATTCC | 0.454
72 | GCGGGTCC | 0.243
73 | GCAGGAAA | -0.081
74 | CCTCTAGC | -0.247
75 | GACCTAGA | -0.115

Row | Sequence | PBM E-score
76 | AATCCTCA | -0.244
77 | AATTTCCC | 0.0432
78 | GAGGAACC | 0.0227
79 | ACCTTAGT | -0.174
80 | AACCGCGG | 0.457
81 | ACCGGACT | 0.285
82 | ACTCCGGA | 0.456
83 | TGTCGGAA | 0.383
84 | AATCGGAT | 0.317
85 | ATAGAAAG | -0.0611
86 | CCTCCGCC | 0.169
87 | TAGTCCCA | -0.187
88 | CCCCGGAA | 0.421
89 | TATTCCAA | -0.091
90 | AGCTTCGA | -0.102
91 | CTAATCTC | -0.0806
92 | GCGGATCC | 0.409
93 | CCCACGGA | 0.424
94 | CAGGCCAC | 0.00119
95 | GTTCCGAA | 0.471
96 | ATGGCACG | 0.117
97 | ATTCGGAA | 0.415
98 | AAACCTCA | 0.109
99 | AGGAAGAG | -0.0084
100 | CGGAAACA | 0.451

Row | Sequence | PBM E-score
101 | AGTCCGCA | 0.203
102 | CCGGGGAA | 0.356
103 | CCTTTCCA | -0.0113
104 | TAAACGGA | 0.366
105 | ACATCCCG | 0.415
106 | ACAATTTG | -0.117
107 | GTGGAATA | 0.122
108 | AGCGGACC | 0.175
109 | AAACCATT | -0.226
110 | CACTCGCG | 0.0224
111 | GCGTGGAA | 0.0102
112 | CAGGTAAA | -0.0305
113 | ACGGAGAG | 0.319
114 | ACGGCCGA | 0.293
115 | CCGGCAGC | 0.362
116 | AATATTTG | 0.0496
117 | CCTTCCTA | -0.401
118 | CCCACTCA | -0.108
119 | GGCAGCCA | 0.0184
120 | CCGTGGAC | 0.274
121 | AGCGCCCT | 0.0102
122 | TAAATTAA | 0.0873
123 | ACACAAGC | 0.0653
124 | ACAGTATC | -0.21
125 | AGATCCAG | 0.112

Row | Sequence | PBM E-score
126 | ACTACGGG | 0.118
127 | CGAGCGGA | 0.359
128 | CCTATGGA | -0.127
129 | CCTCGAAA | -0.114
130 | CGTGCGGA | 0.177
131 | ACTTGCAG | -0.177
132 | CCGGACGG | 0.396
133 | AGATCACC | 0.0531
134 | GTGCAAAA | -0.168
135 | CCCGGCCC | 0.247
136 | ACTACGGA | 0.362
137 | CCAGAAGG | -0.0321
138 | CGGAGCGC | 0.266
139 | CCGGACCG | 0.378
140 | GACGCTAA | -0.213
141 | CGCCGGAC | 0.316
142 | AATCGTCA | -0.112
143 | CGCACGGC | 0.142
144 | CGACCGGC | 0.161
145 | GCACCGTA | 0.067
146 | AGGATCCG | 0.301
147 | CGGAACCA | 0.483
148 | ATCGGAGA | 0.25
149 | CCACCGGA | 0.428
150 | ACAATGCT | -0.171

Row | Sequence | PBM E-score
151 | ACTCCCCG | 0.306
152 | GGGGGAAA | 0.138
153 | CAGGTGGC | -0.197
154 | TAATGCAA | -0.241
155 | CGTTCGGC | 0.171
156 | CAATTCCG | 0.435
157 | CTTCCGCC | 0.336
158 | CAGTCCCG | 0.273
159 | GGGGAACC | -0.157
160 | CAGGAGAG | -0.174
161 | GGACGGCC | 0.188
162 | CTCTTTCC | 0.141
163 | CGATAGCG | 0.0636
164 | CACCCAAG | -0.071
165 | ATCCGAAT | 0.365
166 | CTCGGAAG | 0.39
167 | CGCGGGTA | 0.363
168 | ACGCTCCG | 0.315
169 | ACGGCTAG | -0.152
170 | CCGGAGTC | 0.384
171 | CTGGAATA | 0.08
172 | GGTTCGGA | 0.34
173 | CGCTTCCG | 0.419
174 | ATCGCGGC | 0.213
175 | CTTCACCA | -0.153

Row | Sequence | PBM E-score
176 | ACGGGTTC | 0.202
177 | CACCCGGA | 0.412
178 | GGTTGCCA | 0.233
179 | ACACCACT | 0.108
180 | TAAACGTA | -0.137
181 | AGGAAGCA | -0.16
182 | ACCCCCGG | 0.17
183 | GTCACGGA | 0.415
184 | ACGGATAT | 0.305
185 | CGGCCTAC | 0.158
186 | ACGGGTCC | 0.186
187 | CCACGGCG | 0.182
188 | AGGAAGAA | -0.186
189 | CAGCTCTA | -0.128
190 | GTGCCCAA | -0.0202
191 | CCCGGATC | 0.419
192 | CTATCAGC | -0.156
193 | AACTTCCG | 0.388
194 | CCTAGATC | -0.201
195 | TCAGTAAA | -0.00839
196 | CGCGGTCA | 0.307
197 | AGCATACC | -0.0406
198 | ACATGCTG | -0.158
199 | AGATCGTA | -0.304
200 | ACTCCGTA | 0.13

Row | Sequence | PBM E-score
201 | GTACCGTA | 0.029
202 | AGCCCCGG | 0.303
203 | ATACGGAC | 0.239
204 | AATCCAGA | 0.127
205 | ATGTTGCG | 0.091
206 | CGCGGGTC | 0.331
207 | CTGGTCTA | -0.254
208 | GTGGTGGA | -0.0783
209 | AGCGGGGA | 0.0517
210 | CGCGGTCC | 0.384
211 | AACACAGT | -0.0579
212 | CTCCGAAG | 0.311
213 | ATTATCCA | 0.0658
214 | ACGGAAGT | 0.393
215 | CAACCGGG | 0.129
216 | CACAGCAG | -0.234
217 | CTGGAAGC | -0.322
218 | AGCTGCTG | -0.0512
219 | AAAAGCAC | -0.291
220 | ACAACTTC | 0.167
221 | CGTATAGA | -0.231
222 | AAGATTGG | 0.014
223 | AATATTCG | 0.0118
